Experimental data from PubChem BioAssay AID1159580 (chemical genetic matrix, 2015).
Hit rate of the full screen: of about 5,500 compounds, about 2,000 (36%) were called active. Not shown: some 18% with an inconclusive outcome. Rule as the data show it: active = normalized growth mostly below about 0.91 (no sharp cut-off); inconclusive = no clear call, values can overlap the other calls; inactive = mostly above about 0.92. Some of the results follow.

Assay: chemical genetic growth profiling, strain panel (AID 1159580);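 also: tested at 20 µM; growth read once vehicle control cultures reached saturation at 30 °C; 1 = growth at the plate median or of vehicle wells; lower values mean less growth of the strain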
Conditions: S. cerevisiae deletion strains, growth OD

Measured: normalized growth

O=C(O)c1ccccc1Nc1ccccc1
active: locus YCL061C, strain MRC1, active compounds read low 0.892 | locus YCL069W, strain vba3, active compounds read low 0.907 | locus YCR088W, strain abp1, active compounds read low 0.907 | locus YDR001C, strain nth1, active compounds read low 0.892 | locus YEL037C, strain rad23, active compounds read low 0.913 | locus YEL061C, strain CIN8 (second series), active compounds read low 0.899 | locus YER111C, strain swi4, active compounds read low 0.908 | locus YGL227W, strain vid30, active compounds read low 0.909 | locus YHR030C, strain SLT2, active compounds read low 0.482 | locus YHR079C, strain IRE1, active compounds read low 0.395 | locus YJL092W, strain hpr5, active compounds read low 0.893 | locus YJL095W, strain BCK1, active compounds read low 0.502 | locus YJL115W, strain asf1, active compounds read low 0.901 | locus YJL129C, strain trk1, active compounds read low 0.847 | locus YJL154C, strain vps35, active compounds read low 0.894 | locus YJR066W, strain TOR1, active compounds read low 0.392 | locus YKR026C, strain gcn3, active compounds read low 0.903 | locus YKR091W, strain srl3, active compounds read low 0.927 | locus YLL041C, strain sdh2, active compounds read low 0.925 | locus YLR113W, strain HOG1, active compounds read low 0.291 | locus YLR262C, strain YPT6 (second series), active compounds read low 0.832 | locus YMR129W, active compounds read low 0.889 | locus YNL183C, strain NPR1, active compounds read low 0.367 | locus YNL322C, strain KRE1 (second series), active compounds read low 0.871 | locus YOR231W, strain MKK1, active compounds read low 0.413 | locus YPL240C, strain hsp82, active compounds read low 0.924 | locus YPL256C, strain CLN2, active compounds read low 0.36
inactive: locus YAL013W, strain DEP1, active compounds read low 1.01 | locus YAL021C, strain ccr4, active compounds read low 0.953 | locus YAL026C, strain drs2, active compounds read low 0.921 | locus YAL030W, strain snc1, active compounds read low 0.94 | locus YAL040C, strain CLN3, active compounds read low 1.01 | locus YBL061C, strain skt5, active compounds read low 0.946 | locus YBR009C, strain hhf1, active compounds read low 0.992 | locus YBR023C, strain chs3, active compounds read low 0.951 | locus YBR171W, strain sec66, active compounds read low 0.894 | locus YBR231C, strain swc5, active compounds read low 0.966 | locus YBR279W, strain paf1, active compounds read low 0.964 | locus YCL011C, strain gbp2, active compounds read low 0.922 | locus YCL016C, strain dcc1, active compounds read low 0.961 | locus YDL005C, strain med2, active compounds read low 0.957 | locus YDL040C, strain nat1, active compounds read low 0.944 | locus YDR069C, strain doa4, active compounds read low 1.01 | locus YDR137W, strain rgp1, active compounds read low 0.86 | locus YDR150W, strain NUM1, active compounds read low 0.994 | locus YDR159W, strain sac3, active compounds read low 0.957 | locus YDR195W, strain ref2 1.05 | locus YDR297W, strain sur2, active compounds read low 0.929 | locus YDR334W, strain swr1, active compounds read low 0.926 | locus YDR335W, strain msn5, active compounds read low 0.941 | locus YDR363W, strain ESC2, active compounds read low 1.01 | locus YDR392W, strain spt3, active compounds read low 0.852 | locus YEL003W, strain gim4, active compounds read low 0.924 | locus YER002W, strain NOP16, active compounds read low 0.941 | locus YER015W, strain faa2, active compounds read low 0.947 | locus YER016W, strain bim1, active compounds read low 0.972 | locus YER155C, strain BEM2 (second series), active compounds read low 0.909 | locus YFR010W, strain ubp6, active compounds read low 0.989 | locus YGL167C, strain pmr1, active compounds read low 0.92 | locus YGL173C, strain kem1, active compounds read low 0.954 | locus YGL240W, strain doc1, active compounds read low 0.985 | locus YGL253W, strain hxk2, active compounds read low 0.926 | locus YGR078C, strain PAC10, active compounds read low 0.964 | locus YHR013C, strain ard1, active compounds read low 0.989 | locus YHR027C, strain rpn1, active compounds read low 0.938 | locus YHR142W, strain chs7, active compounds read low 0.908 | locus YJL095W, strain BCK1 (second series), active compounds read low 0.938 | locus YJL164C, strain tpk1, active compounds read low 0.957 | locus YJL166W, strain qcr8, active compounds read low 0.97 | locus YJL187C, strain SWE1, active compounds read low 0.971 | locus YKL160W, strain elf1, active compounds read low 0.938 | locus YLL001W, strain dnm1, active compounds read low 0.966 | locus YLL026W, active compounds read low 0.934 | locus YLR027C, strain aat2, active compounds read low 0.956 | locus YLR221C, strain rsa3, active compounds read low 0.962 | locus YLR258W, strain gsy2, active compounds read low 0.961 | locus YLR320W, strain mms22, active compounds read low 0.99 | locus YLR342W, strain FKS1, active compounds read low 0.923 | locus YLR357W, strain rsc2, active compounds read low 1.03 | locus YLR370C, strain arc18, active compounds read low 0.945 | locus YLR384C, strain iki3, active compounds read low 0.934 | locus YML120C, strain ndi1, active compounds read low 0.963 | locus YMR058W, strain fet3, active compounds read low 0.935 | locus YMR125W, strain sto1, active compounds read low 0.988 | locus YMR205C, strain PFK2, active compounds read low 1 | locus YMR231W, strain pep5, active compounds read low 0.933 | locus YNL071W, strain lat1, active compounds read low 0.929 | locus YNL128W, strain TEP1, active compounds read low 0.973 | locus YNL175C, strain NOP13, active compounds read low 0.935 | locus YNL197C, strain WHI3, active compounds read low 0.927 | locus YNL209W, strain ssb2, active compounds read low 0.949 | locus YNL224C, strain SQS1, active compounds read low 0.94 | locus YNL248C, strain rpa49, active compounds read low 0.99 | locus YNR049C, strain mso1, active compounds read low 0.922 | locus YOR001W, strain rrp6, active compounds read low 0.951 | locus YOR070C, strain gyp1, active compounds read low 0.945 | locus YOR080W, strain dia2, active compounds read low 0.959 | locus YOR083W, strain WHI5 (second series), active compounds read low 0.982 | locus YOR083W, strain WHI5, active compounds read low 0.929 | locus YOR106W, strain vam3, active compounds read low 0.956 | locus YOR265W, strain rbl2, active compounds read low 0.941 | locus YOR270C, strain vph1, active compounds read low 0.97 | locus YOR290C, strain snf2, active compounds read low 0.934 | locus YPL051W, strain arl3, active compounds read low 0.933 | locus YPL055C, strain LGE1, active compounds read low 1.01 | locus YPL078C, strain atp4, active compounds read low 0.914 | locus YPL106C, strain sse1, active compounds read low 1.01
